Assay outcomes from PubChem BioAssay.
In the library only some 9% were active in any assay of this set; here they are far more common.
12-LOX inh: inhibitors of human 12S-lipoxygenase ALOX12; 1.1% of 580,000 active; AID 1671190; Potency, µM (doses to about 108 µM), for the others: top-dose activity change, negative = inhibition, most hits filed as inhibitors; purified 12hLO, xylenol orange hydroperoxide absorbance; also: % is scaled to controls: 0 for no effect and ±100 for the full control effect
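Purified human 12hLO (150 nM final) in 25 mM Hepes, 0.01% Triton X-100, pH 7.0 was preincubated 15 min at room temperature with compound. Then 40 uM arachidonic acid was added, 30 min. Hydroperoxide was read by Fe-XO absorbance ratio 573/405 nm.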
PLK1 PBD inh: inhibitors of human PLK1 polo-box domain binding | 2.8% of 360,000 active | P53350 | Plk1 PBD binding of FITC phosphopeptide, fluorescence polarization | Potency, µM, for inactives: max response, negative = inhibition, usual class: inhibitors | AID 720504; also: series mostly up to about 57 µM; % is scaled to controls: 0 for no effect and ±100 for the full control effect; nearly all actives have a fitted effect of over 65% in size
Target sequence (P53350 whole entry, looked up, the tested form may be a part): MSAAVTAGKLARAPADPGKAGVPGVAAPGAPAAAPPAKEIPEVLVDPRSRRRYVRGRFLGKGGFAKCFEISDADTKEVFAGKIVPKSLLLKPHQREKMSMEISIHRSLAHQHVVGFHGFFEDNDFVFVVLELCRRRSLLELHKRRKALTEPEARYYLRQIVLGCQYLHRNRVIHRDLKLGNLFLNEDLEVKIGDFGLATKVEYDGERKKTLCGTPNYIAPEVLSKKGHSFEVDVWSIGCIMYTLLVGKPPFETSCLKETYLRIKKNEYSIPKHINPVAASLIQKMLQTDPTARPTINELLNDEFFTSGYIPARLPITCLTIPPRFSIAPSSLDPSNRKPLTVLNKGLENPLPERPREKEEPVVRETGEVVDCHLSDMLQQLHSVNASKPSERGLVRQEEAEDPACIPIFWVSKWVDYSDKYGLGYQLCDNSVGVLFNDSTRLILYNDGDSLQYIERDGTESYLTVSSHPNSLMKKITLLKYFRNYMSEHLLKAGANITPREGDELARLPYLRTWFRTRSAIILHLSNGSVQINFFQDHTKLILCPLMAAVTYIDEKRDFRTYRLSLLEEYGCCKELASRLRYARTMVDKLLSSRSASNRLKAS
BAZ2B block: inhibitors of human BAZ2B bromodomain; Q9UIF8; AID 504333; 4.4% of 360,000 active; AlphaScreen BAZ2B-H3K14Ac peptide displacement; Potency, µM (series often up to 114 µM), without a hit: at the top dose activity change, negative = inhibition, actives largely listed as inhibitors; also: % is scaled to controls: 0 for no effect and ±100 for the full control effect; nearly all actives have a fitted effect of over 60% in size
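AlphaScreen displacement of biotin-H3(5-23)K14Ac peptide (50 nM final) from BAZ2B (50 nM final) in PBS pH 7.4, 0.01% Tween-20; complex preformed 30 min RT, then compounds (top 110 uM) 30 min RT, beads 20 min dark.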
JMJD2A Tudor: JMJD2A Tudor domain (human) inhibition; 4.4% of 390,000 active; AlphaScreen JMJD2A-Tudor / H3K4me3 peptide binding; O75164; Potency, µM (titrated, usually from 114 µM), inactives show at the highest dose activity change, negative = inhibition, hits mostly inhibitors; AID 504339; also: % is scaled to controls: 0 for no effect and ±100 for the full control effect; nearly all actives have a fitted effect of over 50% in size
G9a block: G9a (human) methyltransferase inhibition. G9a H3K9 monomethylation, AlphaScreen, 2 h. 8.8% of 350,000 active. Q96KQ7. Potency, µM (doses to about 102 µM), for the others: at the top dose activity, negative = inhibition, usual class: inhibitors; also: % is scaled to controls: 0 for no effect and ±100 for the full control effect; nearly all actives have a fitted effect of over 75% in size
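AlphaScreen detection with an anti-monomethyl H3K9 antibody quantified product after a 2 h room-temperature reaction containing 500 nM biotinylated H3K9 peptide, 20 µM SAM and 20 nM enzyme, which had been preincubated 15 min with compound.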
HP1b chromo inh: blocks HP1-beta chromodomain binding to methylated histone tails; P83916; AlphaScreen HP1-beta / biotin-H3K9me3 peptide binding; Potency, µM (titrated, usually from 114 µM), for the others: at the top dose activity change, negative = inhibition, most hits filed as inhibitors; 0.56% of 390,000 active; AID 540317; also: nearly all actives have a fitted effect of over 70% in size
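AlphaScreen: HP1-beta (50 nM) preformed 30 min with biotin-H3(1-18)K9me3 peptide (50 nM) in PBS pH 7.4, 0.01% Tween-20. Compound added for 30 min at RT, then streptavidin donor/nickel chelate acceptor beads (10 ug/mL) for 30 min.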
The depositor's hits bear a star; ? = inconclusive; · = no result given; [ ] = remark or other dose. Calls follow the shape of the dose curve; as a rule, active = well fitted curve in the direction sought with a large enough effect; inconclusive = small, poorly fitted or top-dose-only effect, or another doubt; inactive = no such curve, though single readings can be large; an effect the other way counts as inactive or inconclusive. Potency is read from the fitted curve at half-maximal effect.

SMILES	12-LOX inh	PLK1 PBD inh	BAZ2B block	JMJD2A Tudor	G9a block	HP1b chromo inh
O=S(=O)(c1ccccc1S(=O)(=O)N1CCCCC1)N1CCCCC1	25.6%	-10.4%	2.5%	0.0%	5.2%	15.1%
O=C(CSc1n[nH]c(-c2ccco2)n1)Nc1ccc(F)cc1	-2.8%	-8.6%	-4.2%	-18.5%	6.3%	-6.4%
C#CCOCCOCCOCCNc1nc(N2CCN(C(=O)[C@H](CCC(=O)O)n3cc(CN)nn3)CC2)nc(N2CCN(C(=O)[C@H](CCC(=O)O)n3cc([C@@H](N)[C@H](C)CC)nn3)CC2)n1	-5.6%	-13.8%	·	79.4µM*	·	5.7%
O=C(N/N=C/c1cccs1)c1ccccn1	22.6%	-2.6%	?	-14.1%	6.31µM*	16.1%
CC(OCCN1CCCC1)(c1ccc(F)cc1)c1ccc(F)cc1	?	29.9µM*	-2.7%	89.1µM*	8.3%[59 µM]	23.3%
COc1cccc2c1-c1c(O)cccc1C2=O	?	-14.6%	1.5%	-20.3%	-4.6%	14.8%
CC(C)(C)c1ccnc(N[C@H]2CO[C@H]3[C@@H]2OC[C@@H]3NS(=O)(=O)c2cccs2)n1	0.4%[176 µM]	·	·	·	·	·
Cc1nc2cccnc2n1-c1cccc(C(=O)N2CCN(c3ccc(Cl)cc3)CC2)c1	-28.2%	·	?	?	-4.3%[59 µM]	10.9%
COCCNC(=O)CN1C(=O)NC(c2cccs2)C2=C1COC2=O (stereo not given)	37.6%	·	·	·	·	·
COc1ccc(Cl)cc1NC(=O)Cn1c(C)cc(=O)n2nc(-c3cccs3)nc12	5.2%	·	·	·	·	·
Cc1cc(/C=C2/NC(=O)N(Cc3ccccc3F)C2=O)c(C)n1C(C)C	-26.7%	-2.7%	?	-22.8%	?	-14.6%
O=C(NC(Cc1ccccc1)C(=O)O)c1ccc(S(=O)(=O)N2CCOCC2)cc1 (stereo not given)	-9.8%	-2.8%	-17.0%	4.5%	-15.4%[59 µM]	34.4%
O=C(O)Cn1cc(/C=C2/SC(=O)N(CC(=O)N3CCCCCC3)C2=O)c2ccccc21	?	26.7µM*	-33.4%	-25.1%	?	-25.2%
Cc1nc2nc(-c3cccs3)cn2nc1C	0.0%	29.9µM*	10.3%	-7.6%[57.1 µM]	-12.3%[59 µM]	-5.2%
Cc1cc(CC(C)CC(C)(C)C)n(O)c(=O)c1 (stereo not given)	·	·	·	·	16.4%[12.7 µM]	·
CCN1C(=O)/C(=C2/C=Cc3ccccc3N2C)OC1=S	-6.7%	-11.9%	-28.6%	-25.2%[11.4 µM]	20µM*	5.6%
CCOc1ccc(CCNC(=O)C2COc3ccccc3C2)cc1OCC (stereo not given)	-16.3%	·	-10.9%	-19.5%	-4.5%[59 µM]	19.5%[57 µM]
CC(C)c1ccc(-c2noc(Cn3c(Cl)nc4c3c(=O)n(C)c(=O)n4C)n2)cc1	8.7%	·	·	·	·	·
CCOc1cccc(C2C(C(=O)c3cccs3)=C(O)C(=O)N2Cc2cccnc2)c1 (stereo not given)	-3.7%	-1.4%	-28.8%	-13.1%	56.2µM*	30.1%
COC(=O)c1ccc2c(=O)[nH]c(CN3c4ccccc4CC3C)nc2c1 (stereo not given)	-0.7%	-13.7%	-28.9%	-30.0%	11.2µM*	8.0%
FC(F)(F)c1cc(Cl)c2nnc(-c3cccnc3)n2c1	-1.2%	-0.2%	-2.6%	-1.4%	11.8%	16.8%
O=S(=O)(c1ccc(Cl)c(NC(=S)Nc2cccc(O)c2)c1)N1CCOCC1	?	-13.2%	-7.3%	-12.9%	?	8.7%
O=C(/C=C/c1ccsc1)NCCc1ccccc1	6.1%	·	·	·	·	·
CCOc1ccc(NC(=O)CN2CCN(CC(=O)Nc3cc(OC)cc(OC)c3)CC2)cc1	0.0%	-10.4%	0.6%	-14.0%	?	25.4%
CCOc1ccc(CCNC(=O)CCCc2nnc3n(CC)c(=O)c4sccc4n23)cc1	-5.2%	·	-19.2%	-15.0%	-9.5%[59 µM]	33.7%
SMILES	12-LOX inh	PLK1 PBD inh	BAZ2B block	JMJD2A Tudor	G9a block	HP1b chromo inh
O=C(Cc1ccccc1)N/N=C/c1cccn1-c1ccc([N+](=O)[O-])cc1	-28.9%	-9.3%	25.1µM*	-32.9%	7.08µM*	?
O=C1OC(c2ccccc2)(c2ccccc2)c2ccccc21	-8.0%	-2.8%	·	49.7%	·	39.6%[57 µM]
Cc1ccc(S(=O)(=O)NNc2c3ccccc3nc3ccc(Cl)cc23)cc1	25.1µM*	-11.9%	·	·	·	·
CCN1C(=O)/C(=C2\C=Cc3ccccc3N2CC)SC1=S	-6.4%	1.1%	8.91µM*	2.82µM*	?	3.16µM*
Cc1cc(C)c(NC(=O)COC(=O)COc2ccc3c(C)cc(=O)oc3c2)c(Cl)c1	208.6%	1.6%	0.7%	27.9%	-15.5%[59 µM]	27.4%
Cc1ccc(OCC(=O)Nc2ccc3c(c2)OC(F)(F)O3)c([N+](=O)[O-])n1	-28.6%	-0.1%	-3.1%	-10.6%	20.0%[59 µM]	17.3%
O=C1NC(=S)N(C(=O)c2ccc(F)cc2)/C1=C/c1ccccc1	?	-26.0%	44.7µM*	39.8µM*	10µM*	-35.4%
O=C(CSc1ncccn1)N1CCN(C(=O)CSc2ncccn2)CC1	18.3%	-1.6%	-2.1%	-5.0%	-0.4%[59 µM]	15.3%
COc1ccccc1N1CCN(/N=C/c2ccc(OC)c(OC)c2OC)CC1	-0.3%	-7.8%	31.6µM*	?	35.5µM*	-2.4%
CC1=C([N+](=O)[O-])C(c2ccc3c(c2)OCO3)N(C)C(=O)N1C (stereo not given)	-15.3%	8.44µM*	-37.1%	?	7.9%[59 µM]	22.4%
CCCCCC(=O)N1CCCC1	-1.6%	-8.7%	-1.1%	2.6%	-6.6%[12.7 µM]	22.6%[57 µM]
O=C(NC1(O)C(=O)c2ccccc2C1=O)c1ccccc1	31.6µM*	-12.3%	-3.4%	-5.4%	44.7µM*	43.8%
Cc1cccc(NC(=O)CSc2ncnc3nc[nH]c23)c1C	-23.4%	-1.2%	-34.0%	-29.8%	44.7µM*	33.1%
CCc1ccc(NC(=O)C(C)Sc2nc(-c3ccco3)c(C#N)c(=O)[nH]2)cc1 (stereo not given)	?	23.8µM*	?	?	50.1µM*	-12.5%
CCOc1nc(C)ccc1-c1noc(CC)n1	-38.2%	-3.3%	4.5%	0.7%	19.3%[59 µM]	19.8%
